Experimental data from PubChem BioAssay AID1159580 (chemical genetic matrix, 2015).
Several values for one entry are separate records, joined by “and”; a condition that tells them apart may be missing. Identical values can stand only once. Hit rate of the full screen: of about 5,500 compounds, about 2,000 (36%) were called active. Roughly 18% stayed inconclusive and do not appear here. Rule as the data show it: active = normalized growth mostly below about 0.91 (no sharp cut-off); inconclusive = no clear call, values can overlap the other calls; inactive = mostly above about 0.92. This is one part of the list.

Experiment: chemical genetic growth profiling, strain panel (AID 1159580);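 also: tested at 20 µM; growth read once vehicle control cultures reached saturation at 30 °C; 1 = growth at the plate median or of vehicle wells; lower values mean less growth of the strain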
Conditions: S. cerevisiae deletion strains, growth OD

Measured: normalized growth

COc1ccc2c(c1)c(CC(=O)OCC(=O)O)c(C)n2C(=O)c1ccc(Cl)cc1
inactive: locus YAL013W, strain DEP1, hits give low values 1.01 | locus YAL021C, strain ccr4, hits give low values 0.982 | locus YAL026C, strain drs2, hits give low values 1.01 | locus YAL030W, strain snc1, hits give low values 0.99 | locus YBL061C, strain skt5, hits give low values 1 | locus YBR009C, strain hhf1, hits give low values 0.991 | locus YBR021W, strain FUR4, hits give low values 1.01 | locus YBR023C, strain chs3, hits give low values 1.01 | locus YBR171W, strain sec66, hits give low values 0.978 | locus YBR229C, strain ROT2, hits give low values 1.02 | locus YBR231C, strain swc5, hits give low values 0.973 | locus YBR279W, strain paf1, hits give low values 1.01 | locus YCL011C, strain gbp2, hits give low values 1.02 | locus YCL016C, strain dcc1, hits give low values 1.01 | locus YCL029C, strain bik1, hits give low values 1.04 | locus YCL069W, strain vba3, hits give low values 1 | locus YCR088W, strain abp1, hits give low values 1.01 | locus YDL005C, strain med2, hits give low values 0.979 | locus YDL035C, strain GPR1, hits give low values 1.02 | locus YDL040C, strain nat1, hits give low values 0.995 | locus YDL074C, strain BRE1, hits give low values 1.01 | locus YDL101C, strain DUN1, hits give low values 1.02 | locus YDL134C, strain PPH21, hits give low values 1.02 | locus YDL185W, strain tfp1, hits give low values 1.02 | locus YDL192W, strain arf1, hits give low values 1.02 | locus YDR001C, strain nth1, hits give low values 1.01 | locus YDR069C, strain doa4, hits give low values 0.996 | locus YDR101C, strain arx1, hits give low values 1.02 | locus YDR137W, strain rgp1, hits give low values 1.02 | locus YDR150W, strain NUM1, hits give low values 1.02 | locus YDR159W, strain sac3, hits give low values 0.964 | locus YDR162C, strain NBP2, hits give low values 1.01 | locus YDR195W, strain ref2 0.939 | locus YDR297W, strain sur2, hits give low values 1 | locus YDR318W, strain mcm21, hits give low values 1.02 | locus YDR334W, strain swr1, hits give low values 1 | locus YDR335W, strain msn5, hits give low values 0.989 | locus YDR388W, hits give low values 1.01 | locus YDR392W, strain spt3, hits give low values 1.03 | locus YDR502C, strain sam2, hits give low values 1.03 | locus YEL003W, strain gim4, hits give low values 0.988 | locus YEL037C, strain rad23, hits give low values 1 | locus YEL061C, strain CIN8 (second series), hits give low values 0.995 | locus YEL061C, strain CIN8, hits give low values 1.01 | locus YER015W, strain faa2, hits give low values 1 | locus YER016W, strain bim1, hits give low values 1.01 | locus YER110C, hits give low values 1.02 | locus YER111C, strain swi4, hits give low values 0.991 | locus YER155C, strain BEM2 (second series), hits give low values 0.989 | locus YER155C, strain BEM2, hits give low values 1.01 | locus YER167W, strain BCK2, hits give low values 1.01 | locus YFR010W, strain ubp6, hits give low values 0.994 | locus YGL078C, strain dbp3, hits give low values 1.01 | locus YGL086W, strain mad1, hits give low values 1.01 | locus YGL167C, strain pmr1, hits give low values 0.987 | locus YGL173C, strain kem1, hits give low values 0.976 | locus YGL227W, strain vid30, hits give low values 0.999 | locus YGL240W, strain doc1, hits give low values 0.982 | locus YGL248W, strain PDE1, hits give low values 1.01 | locus YGL253W, strain hxk2, hits give low values 1.01 | locus YGR078C, strain PAC10, hits give low values 1.02 | locus YGR135W, strain pre9, hits give low values 1.02 | locus YGR229C, strain SMI1, hits give low values 1.02 | locus YGR252W, strain gcn5, hits give low values 0.987 | locus YHR013C, strain ard1, hits give low values 1.09 | locus YHR027C, strain rpn1, hits give low values 0.999 | locus YHR030C, strain SLT2, hits give low values 1.02 and 0.958 | locus YHR079C, strain IRE1 (second series), hits give low values 1.01 | locus YHR079C, strain IRE1, hits give low values 0.941 | locus YHR094C, strain hxt1, hits give low values 1.01 | locus YHR129C, strain ARP1, hits give low values 1 | locus YHR142W, strain chs7, hits give low values 1.01 | locus YHR200W, strain rpn10, hits give low values 1.01 | locus YIL066C, strain RNR3, hits give low values 1.02 | locus YIL073C, strain SPO22, hits give low values 1.06 | locus YIL125W, strain kgd1, hits give low values 1.01 | locus YIR030C, strain dcg1, hits give low values 1.02 | locus YJL092W, strain hpr5, hits give low values 0.981 | locus YJL095W, strain BCK1 (second series), hits give low values 1.01 | locus YJL095W, strain BCK1, hits give low values 1.05 and 0.968 | locus YJL115W, strain asf1, hits give low values 0.992 | locus YJL129C, strain trk1, hits give low values 0.979 | locus YJL134W, strain LCB3, hits give low values 1.01 | locus YJL154C, strain vps35, hits give low values 0.992 | locus YJL164C, strain tpk1, hits give low values 1.03 | locus YJL166W, strain qcr8, hits give low values 0.974 | locus YJL168C, strain set2, hits give low values 1.01 | locus YJL187C, strain SWE1 (second series), hits give low values 1.03 | locus YJL187C, strain SWE1, hits give low values 1.01 | locus YJR043C, strain POL32, hits give low values 1.03 | locus YJR066W, strain TOR1, hits give low values 0.89
